Screening data deposited in PubChem by National Center for Advancing Translational Sciences (NCATS).
Only some compounds are listed: those with a hit (about 3.4% of all), similar ones and a draw of the others.
FLuc inh: inhibitors of firefly luciferase. AID 411. purified firefly luciferase, luminescence, 8 min. Potency, µM (titrated, usually from 57.1 µM), hits mostly inhibitors. 72,000 tested, 2.2% active; active = well fitted inhibition curve with a large enough effect; inconclusive = small, poorly fitted or top-dose-only effect; note: nearly all actives have a fitted effect of over 40% in size
Target sequence (P08659 whole entry, looked up): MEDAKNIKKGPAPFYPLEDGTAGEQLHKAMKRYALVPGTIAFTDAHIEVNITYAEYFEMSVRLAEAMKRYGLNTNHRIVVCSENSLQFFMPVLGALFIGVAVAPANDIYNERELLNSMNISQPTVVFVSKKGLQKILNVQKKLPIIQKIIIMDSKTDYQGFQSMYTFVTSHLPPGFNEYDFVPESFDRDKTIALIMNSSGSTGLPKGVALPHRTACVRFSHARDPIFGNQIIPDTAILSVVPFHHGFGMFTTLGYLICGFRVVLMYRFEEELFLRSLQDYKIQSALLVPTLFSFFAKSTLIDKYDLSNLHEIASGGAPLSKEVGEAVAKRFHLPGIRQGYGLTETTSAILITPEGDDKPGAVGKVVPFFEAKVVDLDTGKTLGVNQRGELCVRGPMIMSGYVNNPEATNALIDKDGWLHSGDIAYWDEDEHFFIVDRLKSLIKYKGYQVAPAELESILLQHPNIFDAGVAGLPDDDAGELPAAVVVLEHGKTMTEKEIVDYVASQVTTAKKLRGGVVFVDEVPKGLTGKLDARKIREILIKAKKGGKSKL
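Substrate buffer containing 10 uM ATP (pH 7.2 imidazole, Mg2+, KCl, detergent, BSA) is dispensed, compound pinned in, then luciferase/luciferin detector mix added. After 8 min at ambient temperature, light output is measured.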
GBA mod: modulators of human glucocerebrosidase; purified enzyme, resorufin glucoside fluorescence (screen aimed at inhibitors), 20 min; Potency, µM; 48,000 tested, 1.1% active; P04062; in the data active = potency below about 15 µM; inconclusive = mostly about 16 µM to 33 µM;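 note: the screen sought inhibitors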
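Normal human glucocerebrosidase (0.2 nM final) was assayed with resorufin β-D-glucopyranoside (30 uM final) in 50mM citric acid/KH2PO4, 10mM sodium taurocholate, 0.01% tween-20, pH 5.9. Compounds were titrated; fluorescence (Ex 548, Em 600) read after 20 min at RT.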
PK Bst: pyruvate kinase (B. stearothermophilus) modulation | purified pyruvate kinase, luminescence ATP production; ribose 5-phosphate activator present at AC10 | AID 361 | 51,000 tested, 1.2% active | Potency, µM; in the data active = potency below about 11 µM; inconclusive = mostly about 12 µM to 25 µM;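 the screen sought inhibitors and activators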
A number is an active result; ! = repeats disagree; [ ] = dose if it differs, or a comment.

For O=C(COC(=O)c1cccs1)c1ccc2c(c1)OCCO2 the results were FLuc inh 0.32µM, GBA mod inactive and PK Bst 0.29.
For COc1ccccc1-c1oc2ccccc2c(=O)c1OC the results were FLuc inh inactive[11.4 µM].
For CCOCCCNC(=O)c1ccc2c(c1)OCO2 the results were FLuc inh inactive, GBA mod inactive and PK Bst inactive.
Screening O=C(Oc1oc(-c2ccco2)nc1C=Nc1ccccc1)c1ccco1 returned FLuc inh inactive and PK Bst inactive.
Screening CN(C)CCOc1nc(-c2ccccc2)nc2c1oc1ccccc12 returned FLuc inh inactive, GBA mod inactive and PK Bst 10.7.
Screening C1CCC(C(C[C@@H]2CCCCN2)C2CCCCC2)CC1 returned FLuc inh inactive.
Screening CC(C)(C)C1CCC2(CC1)CCN(CCCN1CCOCC1)CC2 returned FLuc inh inactive[11.4 µM].
`O=C(Oc1cccc2cccnc12)c1ccc2c(c1)OCCO2` gave FLuc inh inactive, GBA mod inactive and PK Bst 10.5.
Screening CCN1CCN(C(=O)Nc2ccc(Cc3ccc(NC(=O)N4CCN(CC)CC4)cc3)cc2)CC1 returned FLuc inh 13µM.
`COC(=O)C1=C(C)NC(C)=C([N+](=O)[O-])[C@@H]1c1ccccc1C(F)(F)F` gave FLuc inh 4µM.
For c1ccc(OCc2nc3ccccc3s2)cc1 the results were FLuc inh 13µM, GBA mod inactive and PK Bst inactive.
Screening CCOc1ccc(-n2c(SCc3ccc(C(=O)OC)o3)nc3c(c2=O)SCC3)cc1 returned FLuc inh inactive, GBA mod inactive and PK Bst inactive.
`COc1ccc(OCC(=O)Nc2ccc3c(c2)nc2n3CCSC2)cc1` gave FLuc inh inactive and PK Bst inactive.
For NC(N)=NCCCC(=O)O the results were FLuc inh inactive[11.4 µM].
For Nc1[nH]c(=O)nc2c1ncn2[C@H]1O[C@@H](CO)[C@@H](O)[C@@H]1O the results were FLuc inh inactive[11.4 µM].
For O=S1(=O)c2cccc3cccc(c23)N1Cc1nnc(-c2ccccc2Br)o1 the results were FLuc inh inactive, GBA mod inactive and PK Bst 2.1.
For COc1ccc(NC(=O)/C=C\c2ccc(Cl)cc2)cc1 the results were FLuc inh 13µM.
For C[C@H]1[C@H](O)[C@@H](C)C=CC=CC=CC=CC=CC=CC=C[C@H](O[C@@H]2O[C@@H](C)[C@H](O)[C@@H](N)[C@@H]2O)C[C@@H]2O[C@](O)(C[C@@H](O)C[C@@H](O)[C@@H](O)CC[C@@H](O)C[C@@H](O)CC(=O)O[C@H]1C)C[C@H](O)[C@H]2C(=O)O the results were FLuc inh inactive[11.4 µM].
`Cc1cc(C(=O)COC(=O)c2ccc3c(c2)OCO3)c(C)n1Cc1cccs1` gave FLuc inh inconclusive and GBA mod 14.
Cc1ccnc(NC(=O)c2cc(S(=O)(=O)N3CCCCC3)ccc2Cl)c1 was read as FLuc inh inactive, GBA mod inactive and PK Bst inactive.
O=C(NCCCO)c1ccc2[nH]c3ccccc3c2c1 was read as FLuc inh inactive, GBA mod inactive and PK Bst inactive.
`C/C(=N/NC(=O)c1ccncc1)c1ccccc1Cl` gave FLuc inh inactive[11.4 µM].
For COC(=O)[C@]1(C)CCC(c2ccc(C)cc2)=C(CC(=O)O)C1 the results were FLuc inh inactive[11.4 µM].
COC(=O)Cc1c(C)nc2nc(-c3ccccc3)[nH]n2c1=O was read as FLuc inh 25µM and GBA mod inconclusive.
O=S1(=O)c2cccc3cccc(c23)N1Cc1ccc(-c2nnco2)cc1 was read as FLuc inh inactive, GBA mod inconclusive and PK Bst 1.5.
Cc1ccc(S(=O)(=O)Nc2cccc(-c3cn4ccsc4n3)c2)cc1 was read as FLuc inh inactive and PK Bst inactive.
Screening O=c1c(CCc2ccccc2)nc2cnc(Nc3ccccc3)nc2n1Cc1cccs1 returned FLuc inh inactive[11.4 µM].
Screening CCCCC[C@H](O)/C=C\[C@H]1[C@H](C/C=C\CCCC(=O)O)[C@@H](O)C[C@H]1O (tested in a mixture with another compound) returned FLuc inh inactive.
For O=C(N1CCOCC1)N1CCN(c2nc(-c3ccc(F)cc3)cs2)CC1 the results were FLuc inh 16µM, GBA mod inactive and PK Bst inactive.
COc1ccc(-c2coc3cc(O)ccc3c2=O)cc1 was read as FLuc inh inactive[11.4 µM].
`CCn1nc(C(=O)OCC(=O)c2ccc3c(c2)OCCO3)c2ccccc2c1=O` gave FLuc inh 13µM, GBA mod inactive and PK Bst inconclusive.
Screening NCCC[C@H](N)CC(=O)N[C@H]1CNC(=O)[C@@H]([C@@H]2C[C@H](O)N=C(N)N2)NC(=O)/C(=C/NC(N)=O)NC(=O)[C@@H](CO)NC(=O)[C@@H](CO)NC1=O returned FLuc inh inactive.
CNC(=O)c1cc2c(s1)CCCCCC2 was read as FLuc inh inactive, GBA mod inactive and PK Bst inactive.
For O=C(O)C1CCCCC1C(=O)Nc1ccccn1 (stereo not drawn) the results were FLuc inh inactive, GBA mod inactive and PK Bst inactive.
O=C(Nc1ccon1)c1ccc2c(c1)OCO2 was read as FLuc inh inactive, GBA mod inactive and PK Bst inactive.
CCN(CC)S(=O)(=O)c1cc(C(=O)Nc2ccccc2C(=O)O)ccc1OC was read as FLuc inh 20µM and GBA mod inactive.
COc1ccc(NC(=O)N2CCC3(CC2)CCN(S(C)(=O)=O)CC3)cc1 was read as FLuc inh inactive[11.4 µM].
`CC(C)c1ccc2oc(-c3ccc(NC(=O)c4ncn[nH]4)cc3)nc2c1` gave FLuc inh 10µM, GBA mod inactive and PK Bst inactive.
For CC(C)(C)c1ccc(OCc2nc(-c3ccccn3)no2)c(Br)c1 the results were FLuc inh inconclusive and GBA mod inactive.
For Nc1ccccc1C(=O)Nc1cccc(C(=O)O)c1 the results were FLuc inh 25.1µM and GBA mod inactive.
For CCCn1cnc2c(c1=O)c1nc3ccccc3nc1n2CCC1=CCCCC1 the results were FLuc inh inactive, GBA mod inactive and PK Bst inactive.
For COc1ccccc1CCn1c(=O)c(-c2cccs2)nc2cncnc21 the results were FLuc inh inactive[11.4 µM].
`O=C(Nc1cccc(-c2nc3cccnc3s2)c1)c1ccco1` gave FLuc inh 20µM, GBA mod inactive and PK Bst inconclusive.
Cc1cc(C(=O)CSc2nnc(Cc3ccccc3)o2)c(C)n1Cc1ccc2c(c1)OCO2 was read as FLuc inh inactive, GBA mod 4 and PK Bst inactive.
`COc1ccc(CNc2ccnc(-c3cccnc3)n2)c(OC)c1` gave FLuc inh inactive[2.29 µM].
Cc1nc2cnc(Oc3cccc(Cl)c3)nc2n(CCc2ccccc2)c1=O was read as FLuc inh inactive[11.4 µM].
`O=S(=O)(Cc1nc2ccccc2s1)c1ccccc1` gave FLuc inh inactive, GBA mod inactive and PK Bst inactive.
Oc1ccccc1Oc1ncc(Br)c(N2CCOCC2)n1 was read as FLuc inh inactive, GBA mod inactive and PK Bst inactive.
Screening CNc1ncnc2c1ncn2[C@H]1C[C@H](OP(=O)(O)O)[C@H](COP(=O)(O)O)O1 returned FLuc inh inactive.
For COc1ccc(-c2nc3cnc(N4CCOCC4)nc3n(Cc3cccs3)c2=O)cc1 the results were FLuc inh inactive[11.4 µM].
`C[C@H]1C=C2C=C[C@H](C)[C@H](CC[C@@H]3C[C@@H](O)CC(=O)O3)[C@H]2[C@@H](OC(=O)[C@@H](C)CCO)C1` gave FLuc inh inactive.
Screening O=C(Nc1cccc(O)c1)c1ccc(Br)cc1 returned FLuc inh inactive and GBA mod inactive.
`O=c1cc(-c2ccc(O)c(O)c2)oc2cc(O)cc(O)c12` gave FLuc inh inactive[11.4 µM].
For COCCn1c(=O)c(-c2ccc(F)cc2)nc2cnc(N3CCOCC3)nc21 the results were FLuc inh inactive[11.4 µM].
